# Spn PMK inh: S. pneumoniae PMK inhibition; AID 539; purified PMK, PK/LDH-coupled NADH absorbance 340 nm; inhibition, % at 10 µM; 65,000 tested, 0.49% active;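 active = top-ranked compounds by inhibition in the single 10 µM screen, taking a fixed number of the strongest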;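 note: 0% = full reaction with DMSO carrier and 100% = background rate without enzyme reaction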
# A340 absorber: compounds absorbing at 340 nm; compound absorbance at 340 nm, fold over control; fold change at 10 µM; 65,000 tested, under 10 active;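 active = at 10 µM dose, initial 340 nm absorbance at least 2 fold that of control wells; inactive = change under 2 fold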;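 note: initial absorbance extrapolated from kinetic A340 decline of NADH oxidation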
# Fluor 339 460: intrinsic fluorescence of library compounds, ex339/em460 – biochemical, MLSMR library, data from DPM-DC assay, artefact control, profiling panel; compound autofluorescence, ex339/em460 nm, NADH buffer; stronger effect = higher value; 1 = no-compound wells, NADH background; fluorescence fold increase at 10 µM; 65,000 tested, 5.5% active; AID 709;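 active = at 10 µM, mean starting fluorescence two-fold or more over control wells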;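 note: signal is the first read of a kinetic run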
# DPM-DC inhibit: inhibitors of Streptococcus pneumoniae diphosphomevalonate decarboxylase | purified DPM-DC, PK/LDH coupled NADH fluorescence | calls only at 10 µM | 65,000 tested, 0.49% active;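 active = the 320 compounds with the highest percent inhibition in the single-dose primary screen, excluding strongly autofluorescent ones, cut at about 32% in these data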;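 note: kinetic rate of NADH fluorescence loss reporting ADP formed by the decarboxylase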
# MK inhibit: S. pneumoniae mevalonate kinase inhibition; purified MK, PK/LDH-coupled NADH absorbance 340 nm; inhibition, % at 10 µM; 65,000 tested, 0.48% active;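 active = ranked among the strongest by inhibition in the single 10 µM screen, a fixed top-ranked set picked for dose follow-up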
# NADH enzymes: inhibition of NAD/NADH coupling enzymes, library profiling; IC50, µM (doses to about 10 µM), without a hit: top-dose inhibition; 65,000 tested, 0.02% active; coupled PK/LDH NADH assays, four targets;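 active = single-dose screening hits from any of four coupled enzyme assays that gave an IC50 when retested across doses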;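 note: the DPM-DC format reads NADH fluorescence rather than 340 nm absorbance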
# * = called active by the depositor; i = inactive; · = no result shown; + = active, no number. Rows were chosen to be rich in hits. Some 6.5% of all compounds tested hit in one or more screens of this group.
SMILES,Spn PMK inh,A340 absorber,Fluor 339 460,DPM-DC inhibit,MK inhibit,NADH enzymes
Cc1cc(-c2cc(N)n(-c3ccccc3)n2)c(C)n1C1CCCC1,5,1.1,1.1,i,0,2%
CCOc1ccc(C(=O)Nc2ccc(NC(=O)c3ccco3)c(Cl)c2)cc1Br,11,1.1,3*,i,0,4%
COC(=O)COc1ccc2occ(C(C)=O)c2c1,9,1.1,1.1,i,4,4%
CCC(=O)Nc1cc2nn(-c3ccc(OC)cc3)nc2cc1C,21,1,3.8*,·,0,11%
CCOC(=O)c1c(C2COc3ccccc3O2)csc1NC(=O)c1ccco1 (centres undefined),4,1.1,3.2*,i,28,11%
Nc1c(S(=O)(=O)c2cccs2)c2nc3ccccc3nc2n1Cc1ccc2c(c1)OCO2,6,1.1,2.7*,+,2,14%
COc1nc2cc(C)ccc2cc1-c1noc(-c2cccnc2)n1,12,1,1.3,i,6,6%
Cc1cccc(-n2ncc3c(N4CCN(c5nc(C)cc(C)n5)CC4)ncnc32)c1,12,0.96,1.1,i,21,11%
CCOC(=O)COc1ccc(S(=O)(=O)N2CCc3ccccc3C2)cc1,4,0.97,1,i,2,3%
Cc1ccc2c(=O)c(CN(C)C3CCN(C)CC3)c(C)[nH]c2c1C,5,1,1.1,i,2,2%
CNC(=O)c1ccsc1NC(=O)c1ccc(Cl)s1,0,1.1,1.1,i,6,5%
CN1CCN(S(=O)(=O)c2ccc3c4c(cccc24)C(=O)N3)CC1,9,1.1,2.1*,·,2,6%
O=C(Nc1ccc(-c2nc3ncccc3o2)cc1)c1ccc(Br)o1,0,1.1,2,·,8,7%
O=C(COc1ccc2c3c(c(=O)oc2c1)CCC3)c1ccc2c(c1)OCO2,3,1.1,1.7,i,4,7%
CCOC(=O)COc1ccc2c(c1)C(=O)CC(C)(C)O2,15,1,4.8*,·,0,8%
CC(CN1CCCCC1)OC(=O)c1ccc(Cl)cc1 (centres undefined),1,1,1.1,i,9,3%
Cc1nccn1-c1cc(C(C)C)c(C#N)c2nc3ccccc3n12,0,1,1.1,i,36,12%
Cc1ccc(-c2cc(C(F)(F)F)c(C#N)c(SCCC#N)n2)o1,2,1.1,3.7*,·,8,5%
CCC(CO)NC(=O)c1cccc(S(=O)(=O)N2c3ccccc3CC2C)c1 (centres undefined),9,0.97,1,i,1,3%
COc1ccc2[nH]c(=O)c(C(c3nnnn3C3CCCCC3)N3CCN(C)CC3)cc2c1 (centres undefined),16,1.1,4.5*,·,2,9%
CCOC(=O)c1cc2sccc2n1CC(=O)N1CCN(C(=O)c2ccco2)CC1,3,0.98,1.1,i,15,6%
CCOC(=O)c1cc(-c2ccc3c(c2)OCCO3)nc2c1c(C)nn2CCC#N,11,1.1,4.9*,·,0,6%
O=C1NC(c2cccs2)Nc2ccccc21 (centres undefined),0,1,2.5*,·,4,1%
O=C(Nc1cccc(-c2cn3cccnc3n2)c1)c1ccc2c(c1)OCO2,10,1,5.3*,·,5,8%
COc1cc(OC)c(N2CC34C=CC(O3)C(C(=O)O)C4C2=O)cc1Cl (centres undefined),0,1,1.1,i,8,3%
SMILES,Spn PMK inh,A340 absorber,Fluor 339 460,DPM-DC inhibit,MK inhibit,NADH enzymes
O=C(NCC(c1cccs1)N1CCOCC1)c1ccc(Cl)s1 (centres undefined),10,0.98,1.1,i,9,6%
CC(=O)OC1=C(C#N)Cn2ccc3cccc1c32,5,1.1,3.9*,·,9,7%
CCCC(=O)Nc1ccc(-c2nc3cc(C)ccc3o2)cc1,0,1.1,2.3*,·,2,1%
COc1ccc(C2C3=C(CCCC3=O)Nc3nc4ccccc4n32)c(OC)c1OC (centres undefined),8,1.1,5.1*,·,0,4%
CC(=O)N1CCN(c2nc3cc4c(cc3nc2NS(=O)(=O)c2ccccc2)OCCO4)CC1,27*,1.1,2.7*,i,3,13%
CCCCn1nc(NC(=O)c2cccs2)c2cc3ccccc3nc21,5,1,2.2*,·,14,10%

# Source: PubChem
